Only some compounds are listed: those with a hit (about 2.6% of all), similar ones and a draw of the others.
eIF4H inh – inhibitors of RNA binding by human eIF4H; inhibition, % at 35 µM; eIF4H fluorescence polarization binding assay; 0.94% of 290,000 active; Q15056;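 further: calls also rest on retests at 20 µM and on dose response follow-up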
ABCB6 inh 2 – human ABCB6 transporter inhibition; AID 602162; 0.19% of 360,000 active; Q9NP58; fluorescence ratio to DMSO, % at 10 µM; K562-ABCB6 porphyrin accumulation, flow cytometry, 1 h; active compounds read low;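 active means fluorescence ratio to DMSO below 75%, the collection mean minus 3 SD; inconclusive means too few cells collected in the well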;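 further: signal is porphyrin accumulated inside mitochondria; 100% equals median channel fluorescence of DMSO control wells; lower ratio means ABCB6 inhibition with less porphyrin fluorescence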
PHOSPHO1 block – PHOSPHO1 (human) inhibition | recombinant PHOSPHO1, absorbance phosphatase assay | 1.1% of 290,000 active | inhibition, % at 13.3 µM | Q8TCT1; in the data active means inhibition above about 60%
Target sequence (Q8TCT1 whole entry, looked up): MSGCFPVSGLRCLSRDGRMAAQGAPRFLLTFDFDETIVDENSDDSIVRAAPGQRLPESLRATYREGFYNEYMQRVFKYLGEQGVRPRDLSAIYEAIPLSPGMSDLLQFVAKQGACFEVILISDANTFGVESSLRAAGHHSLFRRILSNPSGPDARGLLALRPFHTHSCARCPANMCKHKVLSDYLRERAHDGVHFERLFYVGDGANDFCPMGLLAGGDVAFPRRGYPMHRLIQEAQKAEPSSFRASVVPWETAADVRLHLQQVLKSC
MLLE-PAM2 inh – blocks PAM2 peptide binding to the PABP1 MLLE domain. P11940. GST-MLLE / FITC-PAM2 fluorescence polarization. inhibition, % at 20 µM. 0.36% of 360,000 active; in the data active means inhibition above about 35%, passing the limit was not always enough;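 further: plate controls were DMSO wells with GST-MLLE for no effect and wells lacking GST-MLLE protein for full effect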
AI-2 QS modul – Vibrio harveyi AI-2 quorum sensing modulation; activity change, % at 7.5 µM; Vibrio harveyi JMH597 AI-2 luminescence/OD600 ratio, 9 h; active compounds read low; strain lacks LuxN and CqsS sensors; 0 = neutral-control median; 0.4% of 300,000 active; in the data active means activity change below about -75%, passing the limit was not always enough; inconclusive means no clear call, values can overlap the other calls;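 further: luminescence divided by OD600 gain over 9 h not by final OD600 alone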
PABP polyA inh – PABP-poly(A) binding inhibition | P11940 | PABP-poly(A) RNA binding, fluorescence polarization | calls only at 35 µM | 1% of 290,000 active;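 further: calls also rest on retests at 20 µM and on dose response follow-up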
* marks the source's active call; other numbers are inactive results. Unless noted, how the calls were made is not given here.

Results for CN1CCc2c(sc3nc(SCC(N)=O)n(-c4ccccc4)c(=O)c23)C1 ?
eIF4H inh: 122*; ABCB6 inh 2: 106; PHOSPHO1 block: -30; MLLE-PAM2 inh: -41; AI-2 QS modul: 2; PABP polyA inh: active

How did COc1ccccc1NC(=O)COc1ccc(Br)cc1CNCCCN1CCOCC1 do in these assays?
eIF4H inh: -2; ABCB6 inh 2: 102; PHOSPHO1 block: 70*; MLLE-PAM2 inh: -2; AI-2 QS modul: 14; PABP polyA inh: inactive

What do the screens show for `c1ccc(Cc2c[nH]c3ccccc23)cc1`?
eIF4H inh: 3; ABCB6 inh 2: 98; PHOSPHO1 block: 4; MLLE-PAM2 inh: 11; AI-2 QS modul: -8; PABP polyA inh: inactive

What do the screens show for `COC(=O)c1ccc2nc(-c3ccc(F)cc3)c(Cc3ccsc3)n2c1`?
ABCB6 inh 2: 92; MLLE-PAM2 inh: 4

What do the screens show for `COc1ccc(-n2c(C(C)n3nc(C)c([N+](=O)[O-])c3C)n[nH]c2=S)cc1` (centres undefined)?
eIF4H inh: -4; ABCB6 inh 2: 97; PHOSPHO1 block: -6; MLLE-PAM2 inh: -18; AI-2 QS modul: 20; PABP polyA inh: inactive

What do the screens show for `CCn1c(C)c(C(C)=O)c(N2CCN(c3ccccn3)CC2)nc1=S`?
eIF4H inh: 66*; ABCB6 inh 2: 98; PHOSPHO1 block: -74; MLLE-PAM2 inh: 17; AI-2 QS modul: -2; PABP polyA inh: active

Results for Cc1ccc(S(=O)(=O)NCc2nc(-c3ccccc3)no2)cc1 ?
eIF4H inh: -2; ABCB6 inh 2: 99; PHOSPHO1 block: 8; MLLE-PAM2 inh: -8; AI-2 QS modul: 27; PABP polyA inh: inactive

Results for Cc1cccc(C(=O)NN(C)c2nc(-c3ccccc3)nnc2C(F)(F)F)c1 ?
eIF4H inh: -10; ABCB6 inh 2: 69*; PHOSPHO1 block: 42; MLLE-PAM2 inh: 6; AI-2 QS modul: 4; PABP polyA inh: inactive

Results for CCn1nc(C)cc1-c1n[nH]c(=S)n1N ?
eIF4H inh: -6; ABCB6 inh 2: 103; PHOSPHO1 block: 102*; MLLE-PAM2 inh: -41; AI-2 QS modul: 28; PABP polyA inh: inactive

Results for Nc1c(S(=O)(=O)c2ccccc2)c2nc3ccccc3nc2n1/N=C/c1ccco1 ?
eIF4H inh: 64; ABCB6 inh 2: 102; PHOSPHO1 block: 31; MLLE-PAM2 inh: -36; AI-2 QS modul: 15; PABP polyA inh: active

How did S=c1[nH]nc(-c2ccncc2)n1/N=C/C(Cl)=C\c1ccccc1 do in these assays?
eIF4H inh: 9; ABCB6 inh 2: 102; PHOSPHO1 block: 32; MLLE-PAM2 inh: -78; AI-2 QS modul: 40; PABP polyA inh: inactive

How did Cc1ccc(N2CCC3CC2c2cc(-c4ccc(C(F)(F)F)cc4)ccc23)cc1 (centres undefined) do in these assays?
ABCB6 inh 2: 97; MLLE-PAM2 inh: 0

Results for O=C(CN1C(=O)NC2(CCc3ccccc32)C1=O)Nc1cccc(Cl)c1 (centres undefined) ?
ABCB6 inh 2: 100; MLLE-PAM2 inh: -13

Results for CC(=C\c1ccccc1)/C=C1/SC(=S)N(CCC(=O)Nc2ccccn2)C1=O ?
eIF4H inh: 21; PHOSPHO1 block: -13; AI-2 QS modul: 13; PABP polyA inh: inactive

What do the screens show for `CSC1=N/C(=C\c2ccc(Br)o2)C(=O)S1`?
eIF4H inh: 57*; ABCB6 inh 2: 101; PHOSPHO1 block: -8; MLLE-PAM2 inh: 0; AI-2 QS modul: -11; PABP polyA inh: active

How did COC(=O)C1C(O)=C(C=Nc2ccccc2)C(=O)CC1(C)C (centres undefined) do in these assays?
eIF4H inh: -4; ABCB6 inh 2: 91; PHOSPHO1 block: 30; MLLE-PAM2 inh: 3; AI-2 QS modul: -3; PABP polyA inh: inactive

What do the screens show for `Cc1ccc(OCC(=O)N2CCN(S(=O)(=O)c3ccccc3)CC2)c([N+](=O)[O-])n1`?
eIF4H inh: inconclusive; ABCB6 inh 2: 101; PHOSPHO1 block: -2; MLLE-PAM2 inh: -8; AI-2 QS modul: 18; PABP polyA inh: active

Results for CC[n+]1ccc(/C=C2\Sc3ccccc3N2CCCS(=O)(=O)[O-])c2ccccc21 ?
eIF4H inh: 0; ABCB6 inh 2: 107; PHOSPHO1 block: 19; MLLE-PAM2 inh: -143; AI-2 QS modul: 18; PABP polyA inh: active

Results for CCCCOc1ccc(Cc2n[nH]c(=S)n2N)cc1 ?
eIF4H inh: -7; ABCB6 inh 2: 100; PHOSPHO1 block: 79*; MLLE-PAM2 inh: -28; AI-2 QS modul: 21; PABP polyA inh: inactive

Results for CC1CCCN(C(=O)C2CCN(c3nc(-c4ccccc4)nc4c3CCC4)CC2)C1 (centres undefined) ?
eIF4H inh: -2; ABCB6 inh 2: 100; PHOSPHO1 block: 66*; MLLE-PAM2 inh: -2; AI-2 QS modul: 28; PABP polyA inh: inactive

Results for N#Cc1c2ccc(OCC(N)=O)cc2n2ccccc12 ?
eIF4H inh: 32; ABCB6 inh 2: 102; PHOSPHO1 block: 46; MLLE-PAM2 inh: 35; AI-2 QS modul: 14; PABP polyA inh: inactive

What do the screens show for `CCOC(=O)C1=CCN(S(=O)(=O)c2ccc(C)cc2)C1c1ccc(CC)cc1` (centres undefined)?
ABCB6 inh 2: 97; MLLE-PAM2 inh: 8

How did Cc1oc2c(cc(NS(=O)(=O)c3ccc(F)cc3)c3ccccc32)c1C(=O)O do in these assays?
eIF4H inh: 30; ABCB6 inh 2: 104; PHOSPHO1 block: 30; MLLE-PAM2 inh: 13; AI-2 QS modul: 11; PABP polyA inh: inactive

How did C=CCn1c(Sc2nnc(C)s2)nc2c1c(=O)[nH]c(=O)n2C do in these assays?
eIF4H inh: -2; ABCB6 inh 2: 68*; PHOSPHO1 block: 3; MLLE-PAM2 inh: -3; AI-2 QS modul: 29; PABP polyA inh: inactive

How did CN1/C(=C\C=C(/C#N)C(=O)Nc2ccccc2F)C(C)(C)c2ccccc21 do in these assays?
eIF4H inh: 74; ABCB6 inh 2: 158; PHOSPHO1 block: -32; MLLE-PAM2 inh: -102; AI-2 QS modul: 8; PABP polyA inh: active

What do the screens show for `CN(C)C(=O)CSc1nnc2sc3ccccc3n12`?
eIF4H inh: -4; ABCB6 inh 2: 97; PHOSPHO1 block: -1; MLLE-PAM2 inh: 10; AI-2 QS modul: 23; PABP polyA inh: inactive

How did O=C(CCNc1ccc(Cc2ccncc2)cc1)c1ccc([N+](=O)[O-])cc1 do in these assays?
eIF4H inh: -11; ABCB6 inh 2: 99; PHOSPHO1 block: 30; MLLE-PAM2 inh: 40*; AI-2 QS modul: 23; PABP polyA inh: inactive

How did CCc1nc2c(OCCC3CCCCC3)cccn2c1N(C)C(=O)c1ccc(C)cc1 do in these assays?
ABCB6 inh 2: 98; MLLE-PAM2 inh: 8

Results for COc1cc(C(=O)NC(=S)Nc2ccc(NC(=O)c3ccco3)cc2)cc(OC)c1OC ?
eIF4H inh: 6; ABCB6 inh 2: 98; PHOSPHO1 block: 12; MLLE-PAM2 inh: 36*; AI-2 QS modul: 10; PABP polyA inh: inactive
